FLuc inh = qHTS Assay for Inhibitors of Firefly Luciferase. actives 2.2% (n = 72,000). Potency, µM (doses to about 57.1 µM), without a hit: top-dose activity change, negative = inhibition, most hits filed as inhibitors. Luciferin 4-monooxygenase (Photinus pyralis), P08659. AID 411, 2009. purified firefly luciferase, luminescence, 8 min; further: on the % scale 0 is the no-effect control and ±100 the full control effect; nearly all actives have a fitted effect of over 40% in size
Target sequence (P08659 whole entry, looked up): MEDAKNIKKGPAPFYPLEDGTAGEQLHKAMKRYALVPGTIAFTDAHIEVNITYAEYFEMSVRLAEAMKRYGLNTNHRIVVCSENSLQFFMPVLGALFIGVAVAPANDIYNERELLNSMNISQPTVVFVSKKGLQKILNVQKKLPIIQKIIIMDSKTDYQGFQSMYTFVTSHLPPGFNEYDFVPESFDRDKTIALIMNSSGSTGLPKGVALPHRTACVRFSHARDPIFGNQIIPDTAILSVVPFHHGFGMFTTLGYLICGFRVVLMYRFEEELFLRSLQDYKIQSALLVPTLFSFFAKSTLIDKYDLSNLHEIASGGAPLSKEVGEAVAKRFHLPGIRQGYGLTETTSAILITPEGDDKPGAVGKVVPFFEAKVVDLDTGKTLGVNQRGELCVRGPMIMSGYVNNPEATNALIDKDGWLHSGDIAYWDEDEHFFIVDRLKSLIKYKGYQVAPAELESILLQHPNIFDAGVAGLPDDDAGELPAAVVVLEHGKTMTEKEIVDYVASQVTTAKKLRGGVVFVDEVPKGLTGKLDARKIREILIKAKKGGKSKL
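Substrate buffer containing 10 uM ATP (pH 7.2 imidazole, Mg2+, KCl, detergent, BSA) is dispensed, compound pinned in, then luciferase/luciferin detector mix added. After 8 min at ambient temperature, light output is measured.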
GBA activity = Glucocerebrosidase; Lysosomal acid glucosylceramidase (Homo sapiens), P04062; purified enzyme, resorufin glucoside fluorescence (screen aimed at inhibitors), 20 min; Potency, µM; actives 1.1% (n = 48,000); in the data active means potency below about 15 µM; inconclusive means mostly about 16 µM to 33 µM;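 further: the screen sought inhibitors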
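Wild-type enzyme at 0.2 nM final in 50mM citric acid/KH2PO4, 10mM sodium taurocholate, 0.01% tween-20, pH 5.9, with resorufin beta-D-glucopyranoside at 30 uM final. Compounds titrated, 20 min at RT, red fluorescence read; AC50 from titration.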
PK Bst = Pyruvate Kinase; purified pyruvate kinase, luminescence ATP production; ribose 5-phosphate activator present at AC10; Potency, µM; actives 1.2% (n = 51,000); AID 361, 2006; in the data active means potency below about 11 µM; inconclusive means mostly about 12 µM to 25 µM;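 the screen sought inhibitors and activators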;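 further: scaled between full activation by ribose 5 phosphate and full inhibition by luteolin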
ERK AVP inh = qHTS Assay for Inhibitors of the ERK Signaling Pathway using a Homogeneous Screening Assay. HEK293-V1b, vasopressin-stimulated pERK AlphaScreen. Potency, µM (titrated, usually from 57.5 µM), inactives show top-dose activity, negative = inhibition, most hits filed as inhibitors. actives 0.99% (n = 72,000); further: on the % scale 0 is the no-effect control and ±100 the full control effect; nearly all actives have a fitted effect of over 55% in size
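HEK293 cells stably expressing V1b receptor, preincubated 30 min at 37 °C with compound, then stimulated 5 min with 25 nM vasopressin. Phospho-ERK by AlphaScreen SureFire after 5 h RT; normalized to DMSO and vasopressin; AC50 by Hill fit.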
An asterisk follows results filed as active; i = inactive; ? = inconclusive; · = no result given; ! = a repeat was not active; [ ] = remark or other dose. The list is not random: actives were taken first. Their share in the collection is about 3.9%. Unless noted, the call rests on the fitted dose curve; in most records, active means well fitted curve in the direction sought with a large enough effect; inconclusive means small, poorly fitted or top-dose-only effect, or another doubt; inactive means no such curve, though single readings can be large; an effect the other way counts as inactive or inconclusive. Potency means the concentration at half of the fitted maximal effect.

SMILES	FLuc inh	GBA activity	PK Bst	ERK AVP inh
O=C(Nc1ccc(-c2cn3ccsc3n2)cc1)c1ccc(F)c(S(=O)(=O)N2CCOCC2)c1	-10%	·	>57	13µM*
COC(=O)C1=C(C)NC(C)=C(C(=O)OCCN(C)Cc2ccccc2)[C@@H]1c1cccc([N+](=O)[O-])c1	-4%	·	·	6%
CC(C)CC1(C(=O)O)C=CCN1C(=O)c1ccccc1 (centres undefined)	·	·	·	-22%
CC(=O)c1ccc(-c2nc3ccccc3n2C)o1	1%	>77	>57	-10%
N#Cc1nc(-c2ccc(OCc3ccccc3)cc2)oc1NCc1cccnc1	0%	>77	·	?
CC(C)Oc1ccc(C(=O)Nc2ccc(N(C)C)cc2)cc1	3.2µM*	·	·	-28%
CCN(CC)C(=O)Oc1ccc2c(=O)c(-c3ccccc3)coc2c1	16µM*	>77	·	?
N#Cc1nc(COc2ccc(Br)cc2)oc1NCCCn1ccnc1	4%	14*	>57	-16%
COc1ccc(-n2nc(C(=O)NCC(=O)N3CCN(c4ccccn4)CC3)c3ccccc3c2=O)cc1	3.2µM*	>77	8.2*	15%
CC1CC(C)(C)Nc2ccc(OC(=O)c3ccco3)cc21 (centres undefined)	13µM*	·	·	-17%
CC(=O)[C@]1(O)CCC2C3CC(C)C4=CC(=O)C=CC4(C)[C@@]3(F)C(O)C[C@]21C (some centres undefined)	·	·	·	-4%
COc1ccc(-c2cc(O)cc(O)c2)cc1	16µM*	>77	?	?
Cc1cc(C)nc(SC2=CS(=O)(=O)c3ccccc32)n1	2%	>77	>57	-3%
Nc1cc(-c2nn[nH]n2)ccc1F	-2%	>77	>57	-14%
c1ccc(-c2noc(-c3cccnc3)n2)cc1	13µM*	·	·	6%
COC(=O)COc1cccc(-n2cnnn2)c1	-3%	>77	>57	2%
COc1ccc(/C=C/C2=CC3(C)CC2(C)C(c2ccc(OC)cc2)CC3=O)cc1 (centres undefined)	·	·	·	-2%[11.5 µM]
CCOC(=O)c1ccc(OCC(=O)c2ccc(O)cc2O)cc1	-24%	?	>57	-10%
CCOC(=O)C1=C(c2ccccc2)NC(SCC(=O)Nc2ccc(C)cc2)=C(C#N)C1c1ccco1 (centres undefined)	3%	12*	>57	10%
COc1ccc2sc(NC(=O)CC(C)C)nc2c1	25µM*	>77	i	?
O=C(CSc1ncccc1-c1nc2ccccc2[nH]1)NCc1ccco1	?	·	·	-2%
COc1ccc(OC)c(NC(=O)c2[nH]c(C)c(C(C)=O)c2C)c1	-1%	>77	>57	-30%
CC(=O)C1(C)CC2=C(CCCC2(C)C)CC1C (centres undefined)	·	·	·	-23%
CCc1nc(N2CCN(C(=O)c3ccco3)CC2)c2oc3ccccc3c2n1	1%	·	·	?
Cn1ccc2cc3c(cc21)CCN3C(=O)Nc1cccnc1	25µM*!	·	·	?
SMILES	FLuc inh	GBA activity	PK Bst	ERK AVP inh
CC1(C)Oc2ccc(C#N)cc2[C@H](N2CCCC2=O)[C@H]1O	0%	·	·	6%
CCNc1ncc2nc(-c3ccc(Cl)cc3)c(=O)n(CCC#N)c2n1	0%[11.4 µM]	·	·	-4%
C=C1CC23C[C@H]4[C@@H]5[C@@]6(C)C[C@H](OC(=O)c7ccccc7)[C@@H](OC(C)=O)[C@]57[C@@H]2[C@@H](OC(C)=O)[C@H]1[C@@H](O)[C@H]3[C@H]7N4C6	0%[25.5 µM]	·	·	3%[25.7 µM]
CN1CCN(c2cc(-c3ccoc3)ncn2)CC1	0%[2.29 µM]	·	·	-16%
COc1cccc(C(=O)Nc2ccc(C)cc2)c1	10µM*	>77	?	1%
O=C(NCc1cccnc1)c1c[nH]c2cc3c(cc2c1=O)OCCO3	13µM*	>77	i	-26%
CCCC[P+](CCCC)(CCCC)Cc1ccc(NC(=O)[C@@H](Cc2ccc3ccccc3c2)NC(=NC2CCCCC2)NC2CCCCC2)cc1	1%	·	·	-10%
Cc1nc(N2CCOCC2)c2nc(-c3ccccc3)n(CCN3CCCCC3)c2n1	·	·	·	-6%
CC(C)=CCC/C(C)=C/CO	1%[11.4 µM]	·	·	-15%[11.5 µM]
O=C(CC1Nc2ccccc2NC1=O)c1ccccc1 (centres undefined)	13µM*	·	·	32%
N#Cc1cccc(NC(=O)N2CC[C@@]3(CCCN(C(=O)c4ccncc4)C3)C2)c1	2%[11.4 µM]	·	·	-1%
COc1cccc(-c2cc(C(=O)N3CCCCC3C)no2)c1 (centres undefined)	20µM*	>77	·	21%
CS(=O)(=O)N1CCCC(C(=O)NCc2ccccc2Cl)C1 (centres undefined)	0%	>77	>57	1%
COCCn1cnc2c(c1=O)c1nc3ccccc3nc1n2/N=C/c1cccc(OC)c1OC	5%	i	3.6*	-24%
COc1ccccc1Nc1nc(N)nc(CN2CCC(Cc3ccccc3)CC2)n1	2%	0.93*	>57	-11%
Cc1ccc(NC(=O)c2ccccc2F)nc1	25µM*	>77	i	3%
COc1ccc(N2CCN(Cc3nc(N)nc(N4CCCc5ccccc54)n3)CC2)cc1	3%	7.6*	>57	-22%
CCC(C)(C)OC	·	·	·	12%
O=C(Nc1ccccc1)Nc1ccccn1	-25%	>77	·	-7%
Cc1cccc2nc(CSCc3ccco3)cn12	25µM*	>77	·	-18%
O=C(CSc1ncnc2sc3c(c12)CCCC3)c1ccco1	32µM*	>77	·	-5%
COc1ccccc1-n1c(=O)oc2ccc(Cl)cc2c1=O	-4%	>77	>57	20µM*
COc1c(C)cccc1C(=O)Nc1cc(-c2nn3c(C)nnc3s2)ccc1C	0%	·	·	·
COc1ccccc1C(=O)Nc1ccc(N2CCN(S(C)(=O)=O)CC2)cc1	-23%	>77	·	-7%
N[C@H](Cc1cc(I)c(Oc2cc(I)c(O)c(I)c2)c(I)c1)C(=O)O	2%[25.5 µM]	·	·	-5%[25.7 µM]
SMILES	FLuc inh	GBA activity	PK Bst	ERK AVP inh
CCn1cc(SCC(N)=O)c2ccccc21	2%	·	·	·
COC(=O)CSc1nc2c(c(-c3ccc(C)o3)c1C#N)CCCC2	-1%	15*	>57	12%
N=c1n(CCO)c2ccccc2n1CCOc1ccccc1	3%	6*	>57	-24%
CN1C=CC(=C2C(=O)c3ccccc3C2=O)C=C1	7.9µM*	·	·	-18%
N#Cc1cccc(NC(=O)N2CC[C@@]3(CCCN(S(=O)(=O)c4ccccc4)C3)C2)c1	-2%[11.4 µM]	·	·	?
COc1ccccc1N1CCN(Cc2nc(N)nc(Nc3ccccc3)n2)CC1	-2%	4.8*	>57	-28%
CN(C)Cc1ccccc1-c1nc(NC2CCNCC2)c2ccccc2n1	1%[2.29 µM]	·	·	0%
C[N+](C)(C)CCC(=O)c1cccc2ccccc12	0%	·	·	?
CN1CCc2cc(NC(=O)Nc3cccnc3)ccc21	?	·	·	3%
O=C(Nc1cccc(NC(=O)c2ccc(Br)o2)n1)c1ccc(Br)o1	-1%	>77	>57	1%
CCOCC(=O)Nc1nc2ccc(OC)cc2s1	?	>77	·	-12%

Compound activity deposited in PubChem by National Center for Advancing Translational Sciences (NCATS).
